# Assay results: ChEMBL document CHEMBL4513216, “Probing the Open Global Health Chemical Diversity Library for Multistage-Active Starting Points for Next-Generation Antimalarials” (ACS Infect Dis, 2020)
# Hit rate of the full screen: of about 65,000 compounds, about 2,100 (3.2%) showed an effect of 50% or more. The median lay at about -52%. For the sample, strong results were picked, then their nearest neighbours and some compounds at random.
# Tested on: Plasmodium falciparum
# Assay: Screen against P. falciparum Asexual Blood Stage (ABS), at 5uM
# Format: functional, Dd2
# Conditions: tested at 5 uM
row,SMILES,INHIBITION
1,CCc1cc(N[C@@H]2C[C@@H]3CC[C@H]2C3)n2nccc2n1,-125%
2,Cc1cc(CN2C[C@@H]3CC[C@H]2CN(C2Cc4ccccc4C2)C3)on1,62.7%
3,CC(C)[C@H](N)CC(=O)Nc1nc(-c2cnc(N3CCOCC3)nc2)cs1,-62.3%
4,CCn1cc(CNCCNc2ncc(Cl)cc2Cl)cn1,66.6%
5,Cc1ccc(S(=O)(=O)N2CCC(S(C)(=O)=O)CC2)cc1C,-1.8%
6,CCN(CC)C(=O)CCc1nc(-c2cnn3c(C)cc(C)nc23)no1,-59.8%
7,O=C(CN1C=Nc2ccccc2S1(=O)=O)NCCCc1ccccc1,-115%
8,Cc1cc(N(C)CCN(C)C)n2nc(C)cc2n1,-113%
9,COCCNc1ncnc2c1CCN(C(=O)CC1CCC(=O)N1)CC2 (stereo not drawn),-36%
10,Cc1c(C)n(CC(O)CN2CCC(O)CC2)c2c(Cl)cccc12 (stereo not drawn),44.9%
11,O=C(NCCCSc1ccc(F)cc1)C1CCc2cn[nH]c2C1 (stereo not drawn),-54.6%
12,Cc1cc(CN2CCOC(Cn3nc(C)cc3C)C2)on1 (stereo not drawn),46.7%
13,Fc1cccc(N2CCCC3(CN(Cc4ccco4)CCO3)C2)c1 (stereo not drawn),43.7%
14,CCn1nc(C)c(CN(Cc2ccccn2)Cc2ccccc2Cl)c1C,-33.9%
15,COCC(=O)N1CCC2(CC1)CN(c1ccccn1)CCO2,-89.8%
16,COc1ccc(-c2cn(CCn3c(C)cc(C)nc3=O)nn2)cn1,-102%
17,CN1CCCc2c1nc1c(c2N)CCC1,-49.7%
18,Cc1noc([C@@H]2C[C@H]3OCC[C@H]3N(Cc3sccc3C)C2)n1,-15.2%
19,CC(C)N(C)[C@@H]1CCN(Cc2ccoc2)[C@H]1Cc1ccccc1,13.7%
20,CC(=O)N1CC[C@H](c2nc3cc(F)ccc3o2)C1,-105%
21,CCn1cnnc1CNC(=O)c1cc(Cl)ccc1F,-20.1%
22,Cc1cc(-c2nn(C)c(Cl)c2CN2Cc3ccccc3C(O)C2)no1 (stereo not drawn),53.8%
23,N#Cc1ccsc1NC(=O)CN1CCOC(Cn2cccn2)C1 (stereo not drawn),-49.6%

row,SMILES,INHIBITION
1,CCOCCN1CCC(C(=O)c2cc(F)ccc2F)CC1,5.36%
2,CCN1CCOC(CNCc2ccccc2OCc2cccnc2)C1 (stereo not drawn),28.1%
3,CCCNC(=O)c1cc(-c2cnc(N3CCCC3)nc2)cn1C,-151%
4,CNC(=O)[C@@H](c1ccccc1OC)N1CCC[C@H]1C(=O)NCCN(C)C,-199%
5,Cc1cnn(CC2CN(Cc3cccc(OC(C)C)c3)CCO2)c1 (stereo not drawn),35.5%
6,Cc1cccc(C(C(=O)NCCn2cccc2)N(C)C)c1 (stereo not drawn),42.5%
7,O=C(O)c1cc2c(nc1-c1ccoc1)CCN(CC1CCOC1)CC2 (stereo not drawn),-108%
8,CN(C)c1ncnc2c1CCN(CC1CCOCC1)CC2,-55.1%
9,CCC1=N[C@@]2(CC[C@@H]3CN(Cc4ccccc4F)C[C@@H]32)C(=O)N1CC,39.8%
10,CN(Cc1n[nH]c2c1CCCC2)c1nc2c(c(=O)[nH]1)CCNCC2,65.3%
11,Cc1ncsc1C(=O)N1CCC(O)(Cn2c(C)cc3ccncc32)CC1,-64.6%
12,CN1CCCC1CNC(=O)CCCOc1cccc(F)c1 (stereo not drawn),35.7%
13,COCC1(Nc2nc(C)nc3c2cnn3C)CCCC1,-142%
14,CNCc1cc(C)n(-c2ccccc2OC)c1C,30.8%
15,Cc1noc(C)c1CN1CCC[C@]2(C[C@@H](Oc3ccccn3)CO2)C1,-61.7%
16,OC1(CN2CCCCC2)CCN(Cc2c[nH]c(CC3CCCC3)n2)C1 (stereo not drawn),54.6%
17,Cc1cnn(CCNCC(O)COc2ccc(F)cc2)c1 (stereo not drawn),47.3%
18,NC(=O)[C@@H]1CCCN1C(=O)c1cn(C/C=C/c2ccccc2)nn1,-88.2%
19,O=C1CO[C@@H]2CN(S(=O)(=O)c3ccccc3F)C[C@H]2N1,-30.8%
20,Cc1nc(CN2CCCn3cnc(COC(C)C)c3C2)cs1,-54.9%
21,Cc1cc(NCc2ccc(C#N)cc2)n2nc(C)cc2n1,-88.7%
22,COc1ccccc1CCN1CCCC(CN(C)Cc2cc(C)n[nH]2)C1 (stereo not drawn),55.5%
23,Cc1cc(C)n(CC(=O)NC(Cc2ccsc2)c2ccccn2)c(=O)n1 (stereo not drawn),-151%

row,SMILES,INHIBITION
1,CCn1c(C)cc(C(=O)N2CCC(NC(=O)c3ccc(C)o3)CC2)c1C,-31.2%
2,COCc1nn(C(C)C)c2c1CCN(Cc1ccc(C)o1)C2,-31%
3,Cc1ccc(C(CNCc2ccncc2)N2CCOCC2)s1 (stereo not drawn),-40.9%
4,COC(=O)c1ccc(-c2noc(CN(CCO)Cc3cccs3)n2)cc1,-63.8%
5,O=C(Cn1ccc2cc(Br)ccc21)NC[C@@H]1CCCN2CCCC[C@H]12,-14%
6,CCN(CC)CC1CN(Cc2ccc(C)s2)Cc2nccn2C1 (stereo not drawn),66.7%
7,Cc1ccc(N2CCO[C@H]3CN(C(=O)c4cccc(C)n4)C[C@H]32)nn1,-46.4%
8,COc1ccccc1OCC(=O)NS(=O)(=O)c1ccc(Br)s1,-26.8%
9,O=C(NCC1(O)CCOC1)NCC1(c2ccccc2Cl)CCC1 (stereo not drawn),-90.2%
10,CCC[C@H]1CN(S(=O)(=O)c2ccc(-c3c(C)noc3C)s2)C[C@@H]1N,72.8%
11,CC(NC(=O)CN1CCN(c2ccncc2Cl)CC1)c1ccco1 (stereo not drawn),-106%
12,Cc1ccc(N2N=C(C(=O)N(C)Cc3ccco3)NCC2=O)cc1,-13.2%
13,Cc1noc(-c2ccnc(Oc3ccccc3CN3CCCCC3)c2)n1,-36.8%
14,COc1ccc(CN2CCc3sccc3C2C)cc1CN1CCOCC1 (stereo not drawn),56.1%
15,O=C1CN(c2ccc(CNc3cncc(-n4cccn4)n3)cc2)CCN1,52%
16,COc1ccc(CN2CCC(C(N)=O)CC2)cc1SC(F)(F)F,63.5%
17,CC(C)(O)CCc1cccc(C(=O)NCc2cnn3cccnc23)c1,-126%
18,CN1CC2(CCN(c3nc(N)nc4c3CCNC4)CC2)OC1=O,-71.4%
19,OC1(CNCc2cnc(N3CCOCC3)nc2)CCCCC1,-74.5%
20,N[C@@H](C(=O)N1CCN(c2ccccc2Cl)C(=O)C1)c1ccccc1,-17.6%
21,COc1cccc(CN2CC[C@H]3[C@@H](C2)[C@H](c2ccsc2)CN3C(C)=O)c1,54.8%
22,Cn1nc2c(cc1=O)CN(Cc1coc(-c3ccccc3)n1)CC2,-138%
